Bioassay records: PubChem BioAssay, several laboratories
Sampled rows, rich in hits. Any-hit rate of the full collection: about 5.3%.
ALR inh: blocks human ALR sulfhydryl oxidase activity. inhibition, % (no concentration beside the values). AID 485317. actives 3.8% (n = 290,000). P55789. purified ALR, DTT oxidation, H2O2 HRP-luminol luminescence;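 active means mean replicate inhibition above about 79%, with every replicate also reaching it, limit read from the data; inconclusive means only one of the two criteria met; inactive means mean below limit and not every replicate reaching it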
Target sequence (P55789 whole entry, looked up): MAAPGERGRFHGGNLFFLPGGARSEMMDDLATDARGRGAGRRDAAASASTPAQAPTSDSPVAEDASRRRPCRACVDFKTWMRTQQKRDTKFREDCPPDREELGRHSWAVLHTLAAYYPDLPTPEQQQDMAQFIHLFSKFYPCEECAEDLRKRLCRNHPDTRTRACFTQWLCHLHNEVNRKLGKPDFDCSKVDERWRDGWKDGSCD
M18AAP inhibitor: PfM18AAP enzyme inhibition; recombinant PfM18AAP, H-Glu-NHMec fluorogenic cleavage; inhibition, % at 7.35 µM; actives 1.2% (n = 290,000); AID 1822;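 active means inhibition above the campaign mean inhibition over all tested compounds plus 3 SD, cut at about 28% in these data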
HIF act: HIF pathway transcriptional activation. U2OS HRE-luciferase reporter, luminescence; normalized: DMSO 0%, desferrioxamine 100%. activation, % at 7.5 µM (by protocol). actives 0.32% (n = 300,000). AID 1910;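 active means mean activation of at least 10% of the iron chelator positive control signal, with at least half of replicates also reaching 10%; inconclusive means mean and replicate majority disagree about reaching 10%; inactive means mean and most replicates under 10%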
Mot1-301 SUMO: inhibitors of SUMOylation pathway: yeast Mot1-301 growth rescue. AID 2716. growth rescue, % at 18.8 µM. actives 1% (n = 320,000). S. cerevisiae Mot1-301 growth rescue, ATP luminescence, 38.5C; percent above DMSO median, 100 means doubled;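 active means every valid replicate shows activation above 250% relative to neutral control wells; inactive means the rest, any valid replicate at or below 250%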
Large screens that a line does not name were inactive.

Cc1ccc(CNC(=O)CN(c2ccc(C(C)C)cc2)S(=O)(=O)c2c(C)noc2C)cc1	none
O=C(O)c1ccccc1CSc1nc2ccccc2o1	Mot1-301 SUMO 320.2
COc1cccc(-c2nc(CS(=O)CC(=O)NC3CCCC3)c(C)o2)c1 (configuration not stated)	ALR inh 98.6
CC1=Nc2cccc([N+](=O)[O-])c2NC(=O)C1	none (no result: ALR inh, HIF act, Mot1-301 SUMO)
NNC(=O)c1csc(-c2ccc(C(F)(F)F)cc2Cl)n1	ALR inh 93.3
Clc1ccc(-c2nnc(SCc3nc(-c4ccccc4)no3)o2)cc1	none
CCc1cc(C(=O)c2ccccc2OC)c(N)s1	ALR inh 93.2 (no result: HIF act)
CCc1cc(C(=O)c2ccc(OC)cc2)c(NC(=O)COCC(=O)O)s1	none (no result: ALR inh)
CCSc1nc2c(c(=O)[nH]c(=O)n2C)n1C/C=C(/C)Cl	none (no result: HIF act)
Cc1cccc(-c2nsc(SCC(=O)c3ccc(Cl)cc3)n2)c1	HIF act 228
COc1ccc(O)c(/C=N/NC(=O)c2ccc(CSc3nc(C)cc(C)n3)cc2)c1	HIF act 29
COc1cccc(NC(=O)NCCCN2CCN(c3ccc(F)cc3)CC2)c1	none
O=C(NCc1ccccn1)NC1CCCCC1	none
CCN1CCCc2cc(CN(CCN3CCOCC3)C(=S)Nc3ccc(OC)c(OC)c3)ccc21	ALR inh 92
Cc1cc(N=Nc2ccccc2C(=O)O)c(C)c(C)c1O	ALR inh 81
O=C(CCN1CCN(c2ccccc2)CC1)N/N=C/c1ccccc1O	ALR inh 84, HIF act 17
COc1ccc(S(=O)(=O)N2CCCCCC2)cc1C(=O)N1CCN(c2ccccc2C)CC1	none (no result: M18AAP inhibitor, HIF act)
S=c1[nH]nc(Cc2ccccc2)n1-c1ccc(Cl)cc1	none
CCc1ccc(C(=O)COC(=O)CNC(=O)c2ccco2)cc1	none
COc1cc(/C=C2\CCc3c2nc2ccccc2c3C(=O)O)cc(OC)c1OC	none
Cn1ncc([N+](=O)[O-])c1C(=O)Nc1ccccc1	none (no result: ALR inh)
CC(=O)CSc1nc2ccccc2o1	none
Nc1ccccc1C(O)(Cc1ccccc1)c1ccccc1 (configuration not stated)	ALR inh 98.6
Cc1ccc(NC2CCCN(C(=O)c3ccoc3)C2)cc1C (configuration not stated)	ALR inh 99 (no result: Mot1-301 SUMO)
O=[N+]([O-])c1ccc(O)c(/C=N/Nc2ccc(Cl)nn2)c1	HIF act 64.2 (no result: Mot1-301 SUMO)
COC(=O)c1cc(CSC(=N)N)ccc1OCCC(C)C	ALR inh 99.3
CCn1c(=O)n(CC)c2cc(N3CCCC3)c(NC(=O)c3ccc(C)cc3)cc21	ALR inh 99, M18AAP inhibitor 28
O=C(O)c1ccc(C2(c3ccc(C(=O)O)cc3)OC(=O)c3ccccc32)cc1	none
Cc1sc2nc(CSC(C)C(=O)Nc3ccc(C(N)=O)cc3)[nH]c(=O)c2c1C (configuration not stated)	ALR inh 100 (no result: M18AAP inhibitor)
Cc1cc(=O)oc2cc(OCC(=O)N3CC[C@@]4(O)CCCC[C@H]4C3)c(Cl)cc12	none
CCOc1cc(/C=N/Nc2nnc(C)n2N)ccc1O	ALR inh 99.4
O=C(Nc1cc(F)cc(F)c1)c1sc(Cl)nc1-c1ccccc1	none
COc1cc(/C=C2\SC(=S)N(Nc3ccccc3)C2=O)ccc1O	ALR inh inconclusive
CCCCCN1C=CC=C/C1=C\C=C(C#N)C#N	ALR inh 99
Cc1cc(C)nc(NS(=O)(=O)c2ccc(NC(=O)c3cc(=O)c4ccccc4o3)cc2)n1	none
Cn1c(CN2CCOCC2)nc2cc(NC(=O)COc3ccccc3)ccc21	none (no result: HIF act)
O=C(N/N=C\C=C\c1ccco1)c1cc(-c2ccc3ccccc3c2)n[nH]1	Mot1-301 SUMO 594
CCn1c(C)c(Br)c(=O)c(C(=O)OC)c1-c1ccc(Cl)cc1	none
CCN1CCN(C(=O)C2CCN(S(=O)(=O)c3cccc4cccnc34)CC2)CC1	ALR inh 97.8 (no result: M18AAP inhibitor, HIF act)
NS(=O)(=O)c1ccc(Sc2nc3ccccc3s2)c([N+](=O)[O-])c1	ALR inh 98
CN(/N=C/c1ccc(N(C)C)cc1)C1=NS(=O)(=O)c2ccccc21	none
COc1ccc(/C=N/NC(=O)CCc2n[nH]c(=O)[nH]c2=O)cc1O	ALR inh 99
CS(=O)(=O)N(CC(=O)Nc1cccnc1)c1ccc2c(c1)OCO2	none
O=C(NNC(=S)NC(=O)c1ccc(Br)cc1)c1ccc([N+](=O)[O-])cc1	ALR inh 99.6
Cc1ccc(C(=O)Nc2ccsc2C(=O)O)cc1	none (no result: ALR inh)
Cc1ccc(C(=O)Nc2ccc(C(=O)O)cc2)cc1S(=O)(=O)Nc1cccc([N+](=O)[O-])c1	none
CCN(c1ccc(NC(=O)COC(=O)/C=C/c2ccco2)cc1)C(C)C	ALR inh 98.6 (no result: M18AAP inhibitor, HIF act)
COc1cc(N=Nc2ccccc2C(=O)O)ccc1O	ALR inh 98
Cc1cc(C)nc(N/N=C/c2cc(Br)ccc2O)n1	HIF act 34.4 (no result: Mot1-301 SUMO)
N#C/C(C(=O)Nc1ccc(Cl)cc1)=C(/S)Nc1ccccc1	M18AAP inhibitor 56.8
COc1ccc(NC(=O)CSc2nc3ccccc3nc2N2CCCC2)cc1Cl	none
COc1ccc(N2CCN(C(=O)Cn3ncc4c([nH]c5ccccc54)c3=O)CC2)cc1	none (no result: HIF act)
O=C(CSc1nncc2ccccc12)Nc1ccccc1	ALR inh 99
COc1cc(/C=N/n2c(-c3n[nH]c4c3CCC4)n[nH]c2=S)cc(OC)c1O	ALR inh 95
NC(=O)CSc1nc2ccccc2c(=O)n1Cc1ccco1	none
Cc1cc(Br)cc(/C=N/NC(=O)c2ccc3c(c2)OCO3)c1O	HIF act 13
Cc1ccc(NC(=S)N2CCN(C(=O)c3ccccc3)CC2)c(C)c1	Mot1-301 SUMO 440
O=C(NCCC(=O)N1CCN(c2ccccn2)CC1)c1ccc(Cl)cc1	none (no result: M18AAP inhibitor, HIF act)
CN(C)/C=C1/OC(=O)C(C#N)=C1c1ccc(Cl)cc1	none (no result: ALR inh)
O=C(O)c1ccc(Nc2nc3ccccc3nc2NS(=O)(=O)c2ccc(F)cc2)cc1	ALR inh 98
C=CCNCc1ccccc1[N+](=O)[O-]	none (no result: M18AAP inhibitor)
COc1cccc(C(=O)Nc2cccc(-c3ccccc3)c2)c1	none
O=C(N=C1SC2CS(=O)(=O)CC2N1c1ccc(F)cc1F)C1CC1 (configuration not stated)	none
COc1cccc(-c2nc(CS(=O)CC(=O)NC3CCCCC3)c(C)o2)c1 (configuration not stated)	ALR inh 99.5
Cc1nn2c(NCCOCCO)c3c(nc2c1-c1ccccc1)CCCC3	ALR inh 86
COC(=O)c1ccncc1C(=O)Nc1ccc(OC)cc1	none
Nc1ccccc1OCP(=O)(c1ccccc1)c1ccccc1	ALR inh 96.2
O=S(=O)(c1ccc(Cl)s1)N1CCC(Cc2ccccc2)CC1	ALR inh 97
C(=C1/CCCC2=C1Nc1ncnn1C2c1ccccc1)/c1ccccc1 (configuration not stated)	ALR inh 91
Cn1c(-c2cccc(Br)c2)cnc1NCc1cccnc1	ALR inh 85
COc1ccc(CCNC(=O)c2ccc3c(c2)NC(=O)C(CSCc2cc(C)ccc2C)N3)cc1OC (configuration not stated)	ALR inh 99
CCCC[C@@H]1CCCO[C@@](C(=O)NCc2ccc(C)o2)(C(F)(F)F)C1	ALR inh 90.3 (no result: M18AAP inhibitor)
